The text below walks through data of the supplement of paper PMC6555819.

Common to all, as to test: PBM binding z-score (relative to random genomic background probes); higher = stronger binding; sequences stand for … in GC…GCGATTGACAGCGTAGAATGAAGG
Assay [1] deals with FXR:RXRa (NR concentration 270 nM, RXRa partner concentration 90 nM). The procedure, abridged: (§1)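 Binding buffer was PBS pH 7.4 with 2% milk, 0.02% Triton X-100, 1 mM DTT, 0.2 mg/mL BSA and 0.4 mg/ml salmon testes DNA. In it, ligand-free nuclear receptor dimers were incubated 1 h on custom Agilent 4×180K protein-binding microarrays carrying double-stranded probes. Antibodies against each partner (one per run) detected binding, and z-scores were calculated against random background probes after regression normalization of scanned fluorescence.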

The test system of assay [2] is LXRa:RXRa (NR concentration 270 nM, RXRa partner concentration 90 nM). The procedure, abridged: as §1
The test system of assay [3] is LXRa homodimer (NR concentration 270 nM). The procedure, abridged: as §1
Assay [4] deals with LXRb:RXRa (NR concentration 270 nM, RXRa partner concentration 90 nM). The procedure, abridged: as §1
The subject of assay [5] is LXRb homodimer (NR concentration 270 nM). The procedure, abridged: as §1
Assay [6] has as its system PPARa:RXRa (NR concentration 270 nM, RXRa partner concentration 90 nM). The procedure, abridged: as §1
Assay [7] has as its system PPARg:RXRa (NR concentration 180 nM, RXRa partner concentration 90 nM). The procedure, abridged: as §1
Assay [8] relates to PPARg:RXRa 270nM:90nM, anti-RXR (NR concentration 270 nM, RXRa partner concentration 90 nM). The procedure, abridged:
as §1

For assay [9], the system named is PPARg:RXRa 30nM:10nM, anti-RXR (NR concentration 30 nM, RXRa partner concentration 10 nM). The procedure, abridged:
as §1

The subject of assay [10] is PPARg:RXRa 90nM:30nM, anti-RXR (NR concentration 90 nM, RXRa partner concentration 30 nM). The procedure, abridged:
as §1

Assay [11] relates to PPARg:RXRa DBDmut IVT, anti-RXR (DBD mutation: RXRa K156A/R161A, NR concentration 270 nM, RXRa partner concentration 90 nM). The procedure, abridged: as §1
The subject of assay [12] is PPARg:RXRa IVT, anti-PPARg (NR concentration 270 nM, RXRa partner concentration 90 nM). The procedure, abridged:
as §1

Assay [13] relates to PPARg DBDmut:RXRa IVT, anti-PPARg (DBD mutation: PPARg1 K132A/R137A, NR concentration 270 nM, RXRa partner concentration 90 nM). The procedure, abridged:
as §1

Assay [14] has as its system PPARg DBDmut IVT, anti-PPARg (DBD mutation: PPARg1 K132A/R137A, NR concentration 270 nM). The procedure, abridged: as §1
Assay [15] concerns PPARg homodimer (NR concentration 180 nM). The procedure, abridged: as §1
Assay [16] deals with PXR:RXRa (NR concentration 270 nM, RXRa partner concentration 90 nM). The procedure, abridged:
as §1

Assay [17] has as its system PXR homodimer (NR concentration 270 nM). The procedure, abridged: as §1
Assay [18] has as its system RARa:RXR (NR concentration 270 nM, RXRa partner concentration 90 nM). The procedure, abridged: as §1
Assay [19] relates to RARa homodimer (NR concentration 270 nM). The procedure, abridged:
as §1

In assay [20] the test system is RARb:RXRa (NR concentration 270 nM, RXRa partner concentration 90 nM). The procedure, abridged:
as §1

AGAATGCGGTTACCAAAGATCAGGGAAACGCTTG: the PBM binding z-score is -0.546 in [1]; 1.96 in [2]; -0.607 in assay [3]; -0.204 in [4]; -0.992 in [5]; 0.0564 in assay [6]. In addition, the PBM binding z-score in assay [7] was 0.562; in assay [8], 0.104; in [9], -0.151; in assay [10], -0.17; in assay [11], -0.0849; in assay [12] it was -0.0394. For the same sequence, the PBM binding z-score in assay [13] is -0.888; in [14] it was -0.42; in assay [15], -0.659; in assay [16] it was -0.382; in assay [17] it was -0.939; in assay [18], -0.221. Besides, the PBM binding z-score in [19] is -0.366; in assay [20], 0.18.
With AATACAGGGTCAGTAGGCCAGAGTAGGTACGAAT, the PBM binding z-score in assay [1] amounted to 3.97; in assay [2], 3.63; in [3] it was 0.625; in assay [4], 2.61; in assay [5] it was 0.737; in [6], 4.47. In addition, the PBM binding z-score in assay [7] was 5.91; in assay [8], 5.01; in assay [9], 1.93; in [10] it was 3.86; in assay [11] it was 3.22; in [12], 4.8. Besides, the PBM binding z-score came out at 1.82 in assay [13]; 0.929 in assay [14]; 1.97 in assay [15]; 1.86 in [16]; 0.246 in [17]; 2.94 in assay [18]. The PBM binding z-score in assay [19] is 1.18; in assay [20] it was 3.92.
As for ATCGAACGGTCGAAGGTGAGTATACCCACCCGAA, the PBM binding z-score was -0.145 in assay [1]; -0.0927 in [2]; -0.458 in assay [3]; -0.384 in assay [4]; -0.206 in assay [5]; 0.517 in [6]. Besides, the PBM binding z-score in assay [7] is 1.03; in [8], 1.22; in assay [9], 0.0354; in assay [10] it was 0.698; in assay [11], -0.97; in assay [12], 0.443. Also, the PBM binding z-score is 0.226 in [13]; -0.543 in assay [14]; -0.177 in assay [15]; -0.254 in assay [16]; -0.523 in [17]; 0.0689 in [18]. Further, the figures for the PBM binding z-score in [19] and in assay [20] were -0.549 and 1.05, respectively.
As to GCTATTAGATGAAAGGGCAACCGAATGATTCTCG, the PBM binding z-score in assay [1] is -0.0836; in [2] it was 0.345; in assay [3], 0.21; in assay [4], 0.469; in assay [5], -0.27; in assay [6] it was 2.46. In addition, the PBM binding z-score in assay [7] stood at 3.72; in assay [8], 5.46; in assay [9] it was 4.56; in [10] it was 5.76; in assay [11], 0.363; in assay [12], 1.35. For the same sequence, the PBM binding z-score is 0.246 in assay [13]; 0.212 in assay [14]; 0.834 in assay [15]; 0.424 in assay [16]; -0.122 in assay [17]; 0.795 in [18]. Further, the PBM binding z-score in assay [19] was determined as 0.15; in [20] it was 1.94.
With CCGAGTAAGTTATGGGGCATTCAGGCAACGGTGA, the PBM binding z-score in assay [1] is -0.323; in assay [2] it was -0.322; in assay [3] it was -0.465; in assay [4], -0.146; in assay [5], -0.649; in assay [6], -0.0291. Besides, the PBM binding z-score in assay [7] was 0.19; in [8] it was 0.385; in assay [9] it was -0.496; in [10] it was 0.0497; in assay [11] it was 0.876; in assay [12], 0.12. The PBM binding z-score is 0.0533 in [13]; -0.856 in assay [14]; 0.399 in assay [15]; -0.507 in [16]; -0.558 in assay [17]; -0.445 in assay [18]. The PBM binding z-score in assay [19] was -0.0178; in assay [20] it was -0.111.
As to CCAGACAGGTGCAAGGTAACTCAGTCTGGTACGC, the PBM binding z-score in assay [1] was -0.53; in assay [2], -0.47; in assay [3], -0.166; in [4] it was -0.568; in [5], -0.694; in [6], -0.13. The PBM binding z-score is 0.366 in assay [7]; 0.416 in [8]; -0.287 in [9]; 0.128 in assay [10]; -0.395 in [11]; -0.318 in assay [12]. Further, the PBM binding z-score in [13] was -0.426; in assay [14], -0.666; in [15], -0.0621; in assay [16] it was -0.444; in assay [17], -0.237; in assay [18], -0.146. The PBM binding z-score was -0.328 in assay [19] and -0.0725 in assay [20].
As to CGTACTGGGCCAAGGTCATTGATCAGTCAAAGCA, the PBM binding z-score in [1] was 3.11; in assay [2] it was 3.03; in assay [3] it was 1.23; in assay [4] it was 3; in assay [5], -0.201; in assay [6] it was 3.99. Also, the PBM binding z-score was 4.09 in assay [7]; 4.29 in assay [8]; 1.79 in [9]; 3.54 in assay [10]; 4.15 in assay [11]; 4.66 in assay [12]. The PBM binding z-score is -0.787 in assay [13]; -0.351 in assay [14]; 1.31 in assay [15]; 3.51 in assay [16]; 1.34 in assay [17]; 3.71 in assay [18]. Besides, the PBM binding z-score in assay [19] was -0.0917; in assay [20], 3.35.
